Bioassay records deposited in PubChem by National Center for Advancing Translational Sciences (NCATS).
KB-3-1 cytotox – KB-3-1 parental cell cytotoxicity; KB-3-1 viability, CellTiter-Glo ATP luminescence, 72 h; 400,000 compounds, 1.4% hits; Potency, µM (doses to about 46.1 µM), hits mostly cytotoxic; AID 1347075; also: nearly all actives have a fitted effect of over 60% in size
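Luminescent ATP read-out (CellTiter-Glo) measures survival of drug-naive KB-3-1 cells after 72 h compound exposure at 37 °C. Titration series was screened from lowest to highest concentration, with DMSO vehicle plates as background controls.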
HT1080NT lethal – kills 2HG-producing HT-1080-NT fibrosarcoma cells. Potency, µM (top dose mostly 46.1 µM), inactives show at the top dose activity, negative = less viability, usual class: cytotoxic. 360,000 compounds, 1.6% hits. HT-1080-NT fibrosarcoma viability, CellTiter-Glo ATP luminescence, 48 h;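 also: NT is the 2HG producing partner of a matched IDH1 knockdown line; 0% = DMSO-treated cells and -100% = media-only wells without cells; nearly all actives have a fitted effect of over 55% in size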
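HT-1080-NT fibrosarcoma cells (2HG-overproducing), 750 cells/well in RPMI with 5% FBS, dosed after 2 h and incubated 48 h at 37C. CellTiter-Glo luminescence normalized to DMSO and no-cell wells; concentration-response curves fitted and classed.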
DT40 TDP1 CPT – DT40-hTDP1 cell growth loss with CPT. AID 686979. Potency, µM (titrated, usually from 46.2 µM), without a hit: at the highest dose activity change, negative = growth inhibition, most hits filed as inhibitors. chicken DT40 Tdp1-/-;hTDP1 cells + 20 nM CPT, ATP luminescence, 48 h. 420,000 compounds, 12% hits; also: nearly all actives have a fitted effect of over 55% in size
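Cell growth measured by CellTiter-Glo luminescence after a minimum 48 h, 37 C compound exposure with 20 nM CPT in Tdp1-knockout DT40 cells stably expressing hTDP1, seeded 400/well; qHTS titration format.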
KB-V1 cytotox – KB-V1 MDR subline cytotoxicity; KB-V1 MDR cells viability, CellTiter-Glo, 72 h; Potency, µM (titrated, usually from 46.1 µM), most hits filed as cytotoxic; 400,000 compounds, 3.4% hits; also: nearly all actives have a fitted effect of over 60% in size
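qHTS viability screen in drug-selected KB-V1 MDR cells: 72 h compound treatment at 37 degrees C, ATP luminescence end point.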
TDP1 cell noCPT – qHTS for Inhibitors of human tyrosyl-DNA phosphodiesterase 1 (TDP1): qHTS in cells in absence of CPT | DT40 Tdp1-/- hTDP1 cells, no CPT, ATP luminescence, 48 h | Potency, µM (titrated, usually from 46.2 µM), for inactives: top-dose activity change, negative = growth inhibition, actives largely listed as inhibitors | 420,000 compounds, 15% hits; also: nearly all actives have a fitted effect of over 55% in size
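Readout: luminescence from CellTiter-Glo after 30 min in the dark at RT. Cells: DT40 Tdp1-/- with stable hTDP1, 400/well. Exposure: compounds alone, ≥48 hr, 37 °C.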
HT1080 IDH1KD tx – HT-1080 IDH1 knockdown cell toxicity (counter line); HT-1080 IDH1 knockdown viability, ATP luminescence, 48 h; Potency, µM (highest dose often 46.1 µM), for inactives: at the highest dose activity, negative = toxicity, hits mostly cytotoxic; 360,000 compounds, 2% hits;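 also: 0% = DMSO wells and -100% = cell-free medium wells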
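HT-1080-IDH1KD cells (IDH1 knocked down), 750/well in RPMI with 5% FBS, treated with compound 48 h at 37 degrees C. Viability by CellTiter-Glo luminescence, normalised to DMSO and no-cell wells; concentration-response curves classed.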
* = called active by the depositor; i = inactive; ? = inconclusive; . = no result given; [ ] = dose if it differs, or a comment. Most compounds without a hit are left out; they make up all but 19% or so of the library. Calls follow the shape of the dose curve; as a rule, active = well fitted curve in the direction sought with a large enough effect; inconclusive = small, poorly fitted or top-dose-only effect, or another doubt; inactive = no such curve, though single readings can be large; an effect the other way counts as inactive or inconclusive. Unless noted, % is scaled to controls: 0 for no effect and ±100 for the full control effect; potency is read from the fitted curve at half-maximal effect.

SMILES | KB-3-1 cytotox | HT1080NT lethal | DT40 TDP1 CPT | KB-V1 cytotox | TDP1 cell noCPT | HT1080 IDH1KD tx
O=C1NCCCCC1NS(=O)(=O)c1ccc(Cl)cc1 (configuration not stated) | i | 2.2% | -11.8% | i | -10.0% | 22.2%
Cc1cccc(OCc2nnc(SCC(=O)N3CC(=O)Nc4ccccc43)o2)c1 | i | 1.1% | -8.2% | i | -26.2% | 0.8%
CC(Oc1ccccc1)C(=O)NNC(=O)c1ccccn1 (configuration not stated) | ? | -21.8% | 10.3µM* | 4.61µM* | 7.31µM* | ?
COc1ccc(-n2c(-c3ccc(Cl)cc3)c[n+]3c2CCCCC3)cc1 | i | ? | 0.82µM* | i | 0.731µM* | ?
Cc1ccc(S(=O)(=O)NCC(=O)N/N=C/c2ccc(Cl)cc2Cl)cc1 | i | 15.6% | 5.5% | i | -3.5% | 3.7%
COc1ccccc1-c1csc(C(O)c2ccc(F)c(F)c2)n1 (configuration not stated) | i | ? | -25.8% | i | -32.3% | ?
CCN(CC)S(=O)(=O)c1ccc(OC)c(NC(=O)c2cc([N+](=O)[O-])ccc2Cl)c1 | 18.4µM* | -8.5% | ? | i | -29.4% | -14.6%
CCc1nnc(NC(=O)CSCc2cc(=O)c3ccc(C)cc3[nH]2)s1 | i | . | -0.6% | ? | -2.0% | .
Cc1cc(Br)ccc1SCC(=O)OC/C(O)=C(\C#N)c1nc2ccccc2[nH]1 | ? | 0.0% | ? | ? | 20.6µM* | -0.3%
CN(C)CCNC(=O)c1cc2c(s1)-c1ccccc1OC2 | i | ? | 16.4µM* | i | ? | ?
CCC1CC(CSc2ncn[nH]2)OC1=O (configuration not stated) | i | -1.0% | -24.8% | i | -5.1% | -7.8%
O=c1c(-c2ccc(F)c(F)c2)nc2cncnc2n1Cc1ccc(F)cc1 | . | . | 14.6µM* | . | 16.4µM* | .
COc1ccc(NC(=O)N2CC[C@@]3(CCCN(C(=O)c4ccco4)C3)C2)cc1 | . | . | 4.3% | . | 1.8% | .
CCc1ccc(-c2nc(C(N)=O)c3[nH]c(=O)n(-c4ccccc4OC)c3n2)cc1 | i | ? | 2.31µM* | i | 2.59µM* | ?
Cc1ccc(C2=NN(S(=O)(=O)c3ccccc3)C(c3ccccc3O)C2)cc1 (configuration not stated) | i | 18.4µM* | ? | ? | ? | ?
Cc1ccc(OCC(O)CNCc2ccccc2)cc1C (configuration not stated) | i | -3.0% | ? | i | ? | -12.2%
CCN(CC)S(=O)(=O)c1ccc(NC(=O)CCN2C(=O)C3CC=CCC3C2=O)cc1 (configuration not stated) | i | 0.2% | -12.3% | i | -15.3% | 11.1%
C/C=C/c1cccc(-c2nc(C(=O)N3CCCCC3)cc3c2[C@H](CCO)N(C(=O)NC(C)C)C3)c1 | i | 4.3% | -9.6% | i | -21.5% | 14.7%
c1ccn2cc(-c3ccc4c(c3)OCO4)cc2c1 | i | 8.3% | 16.4µM* | i | ? | -1.0%
COc1ccc(Nc2nc(N)c([N+](=O)[O-])c(NC3CCCCC3)n2)cc1 | i | 16.4µM* | 16.4µM* | ? | ? | ?
Cc1nc(-c2ccccc2)c(Cc2ccccc2O)c(=O)[nH]1 | i | 0.1% | 5.8µM* | i | 5.17µM* | -6.1%
CCOC(=O)[C@@H]1[C@H]2COc3cc(OC)ccc3[C@@H]2N2C(=O)N(c3ccc(OC)cc3)C(=O)[C@@]12C | ? | ? | -4.2% | i | -2.3% | 4.8%
Cn1c(C(=O)NCc2ccc(F)cc2)cc2cc(S(=O)(=O)N3CCCCC3)ccc21 | . | . | 23.1µM* | . | 11.6µM* | .
FC(F)(F)c1cc(Oc2ccccc2)ncc1-c1nnc(-c2ccccc2Cl)o1 | i | 1.1% | -25.0% | i | 0.8% | 19.2%
Cc1cc(S(=O)(=O)Nc2ccc3oc4c(c3c2)CCCC4)ccc1Cl | i | . | 20.6µM* | i | 23.1µM* | .
SMILES | KB-3-1 cytotox | HT1080NT lethal | DT40 TDP1 CPT | KB-V1 cytotox | TDP1 cell noCPT | HT1080 IDH1KD tx
O=C(/C=C/c1ccccc1)c1cc(Br)ccc(=O)c1O | 11.6µM* | 18.4µM* | 3.66µM* | ? | 4.61µM* | ?
CC1CCN(Cc2nc(Cl)c3c4c(sc3n2)CCC4)CC1 | i | 5.7% | 18.4µM* | ? | 13µM* | 7.5%
CCc1cc(=O)oc2cc(C)cc(OCC(=O)NCCN3CCOCC3)c12 | i | 22.3% | 4.3% | i | 4.4% | 7.7%
COCCOC(=O)N/C=C\c1nc2ccccc2c(=O)[nH]1 | ? | ? | ? | i | ? | ?
Cc1ccccc1OCCN1CCC(Cc2ccccc2)CC1 | i | -6.7% | ? | i | 20.6µM* | -1.6%
COc1cccc(-c2nnc(SCC(=O)NC3CCCCC3)o2)c1 | ? | . | ? | i | ? | .
Cc1nnc(SCC(=O)NCC2CCCO2)n1Cc1ccccc1 (configuration not stated) | i | 0.6% | -3.7% | i | 2.4% | 15.0%
CCCCCCCCNc1nc(Cl)nc(NCc2ccco2)n1 | i | 11.4% | -3.0% | i | -2.2% | 15.9%
O=S1(=O)N=C(N/N=C/C=C/c2ccccc2)c2ccccc21 | i | -8.2% | ? | i | 5.8µM* | -12.0%
CC1(Cc2ccc(F)cc2)C(=O)Nc2ccc(S(=O)(=O)NC3CCCCC3)cc21 (configuration not stated) | i | -25.1% | ? | i | ? | 2.1%
NS(=O)(=O)c1ccc(NC2=CC(=O)C(=O)c3ccccc32)cc1 | ? | ? | 8.2µM* | i | 2.59µM* | ?
CCn1cc(CNC(=O)c2cccc([N+](=O)[O-])c2)cn1 | i | 14.8% | 7.0% | i | 12.7% | 16.1%
Cc1nn2c(N3CCOCC3)cc(C(C)C)nc2c1-c1ccccc1 | i | 5.5% | ? | i | -18.2% | 10.9%
O=C(CSC1=NS(=O)(=O)c2cc(F)ccc2N1)Nc1ccccc1 | i | -14.8% | 15.7% | ? | -30.3% | -7.6%
CC1=C(C(=O)Nc2ccccc2)C(c2ccccc2C)n2ncc(C(=O)Nc3ccccc3)c2N1 (configuration not stated) | . | . | ? | . | -74.3% | .
COc1ccc(-c2noc(-c3ccccc3C(=O)Nc3cccnc3)n2)cc1OC | i | -2.4% | -21.8% | i | ? | 1.4%
C#CCN1C(=O)C(O)(c2c(C)[nH]c3ccccc23)c2ccccc21 (configuration not stated) | ? | -3.3% | 4.61µM* | ? | 3.26µM* | -0.8%
Cc1cc(C)cc(NS(=O)(=O)c2ccc3[nH]cc(C(=O)NC4CCCCC4)c(=O)c3c2)c1 | i | . | 23.1µM* | i | 16.4µM* | .
